The text below walks through data of ChEMBL document CHEMBL1201862, “PubChem BioAssay data set” (2004).

The campaign covered roughly 410,000 compounds. About 7,200 (1.8%) were called active. Not shown: some 7% with an inconclusive outcome. The calls are words filed in the database; no cut-off is given here. Many of the other results were omitted from the sample, so actives are more common in it than they were.

Sequence of TAR DNA-binding protein 43 (Homo sapiens) (Q13148 whole entry): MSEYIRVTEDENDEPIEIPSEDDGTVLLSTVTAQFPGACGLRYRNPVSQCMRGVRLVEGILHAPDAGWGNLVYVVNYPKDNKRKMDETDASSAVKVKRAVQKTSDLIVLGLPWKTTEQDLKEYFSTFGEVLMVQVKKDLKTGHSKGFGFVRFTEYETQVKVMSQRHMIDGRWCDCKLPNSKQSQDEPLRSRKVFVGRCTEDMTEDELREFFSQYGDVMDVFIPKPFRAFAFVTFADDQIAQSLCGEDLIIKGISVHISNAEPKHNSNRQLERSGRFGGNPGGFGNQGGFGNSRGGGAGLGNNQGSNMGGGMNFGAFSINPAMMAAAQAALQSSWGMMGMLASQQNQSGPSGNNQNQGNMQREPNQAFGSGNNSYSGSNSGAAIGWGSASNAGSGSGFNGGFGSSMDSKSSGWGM

The assay has as its target TAR DNA-binding protein 43 (Homo sapiens) (UniProt Q13148). Description: qHTS of TDP-43 Inhibitors. The format is functional. For orientation: In qHTS, concentration-response curves come from the screen itself.
As to `CCOc1cc(N2CCOCC2)c(OCC)cc1NC(=O)Cn1[nH]c(=O)c2ccccc2c1=O`, the Potency was 79.4 µM (active).

For `Clc1ccc(-c2nnc(COc3ncnc4ccccc34)o2)cc1`, the Potency entry is “inactive”.

Turning to `O=C(N/N=C/c1ccc(O)c2ncccc12)c1cccc(Br)c1`, the Potency entry was “inactive”.

`CN(C(=O)COC(=O)c1cccnc1Nc1cccc(C(F)(F)F)c1)C1CCS(=O)(=O)C1` (configuration not stated): the Potency result is “inactive”.

Turning to `COc1ccc2[nH]c3c(C)c4ccncc4c(C)c3c2c1`, the Potency result was “inactive”.

As to `O=C(Nc1ccccc1)c1ccccc1NS(=O)(=O)c1ccc(Cl)s1`, the Potency result was “inactive”.

As for `O=C(O)Cc1ccccc1Nc1c(Cl)cccc1Cl`, the Potency is 15.8 µM (active).

Regarding `COc1ccc(OCC(O)COc2ccc(C(=O)O)cc2)cc1` (configuration not stated), the Potency is 100 µM (active).

On to `Cc1ccc(-c2cc(C(=O)N3N=C(C(F)F)CC3(O)C(F)F)c3ccccc3n2)cc1C` (configuration not stated), for which the Potency entry is “inactive”.

Regarding `Cc1ccc(N(Cc2ccccc2)C(=O)c2cc(S(=O)(=O)N3CCOCC3)ccc2Cl)cc1`, the Potency result was “inactive”.

For `O=C(Nc1cccc(F)c1)c1ccc2c(c1)OCCO2`, the Potency result is “inactive”.

As to `COc1ccc(Cl)cc1NC(=O)C1CCCN(c2cc(C)nc3ncnn23)C1` (configuration not stated), the Potency result is “inactive”.
